Of roughly 7,900 targets only a part is listed; those with a hit were picked by preference. About 0.6% of all pairs of compound and target were hits. Values without a mark were called inactive.

Chain of UniProt Q9Y5Q8 (Q9Y5Q8 whole entry, looked up): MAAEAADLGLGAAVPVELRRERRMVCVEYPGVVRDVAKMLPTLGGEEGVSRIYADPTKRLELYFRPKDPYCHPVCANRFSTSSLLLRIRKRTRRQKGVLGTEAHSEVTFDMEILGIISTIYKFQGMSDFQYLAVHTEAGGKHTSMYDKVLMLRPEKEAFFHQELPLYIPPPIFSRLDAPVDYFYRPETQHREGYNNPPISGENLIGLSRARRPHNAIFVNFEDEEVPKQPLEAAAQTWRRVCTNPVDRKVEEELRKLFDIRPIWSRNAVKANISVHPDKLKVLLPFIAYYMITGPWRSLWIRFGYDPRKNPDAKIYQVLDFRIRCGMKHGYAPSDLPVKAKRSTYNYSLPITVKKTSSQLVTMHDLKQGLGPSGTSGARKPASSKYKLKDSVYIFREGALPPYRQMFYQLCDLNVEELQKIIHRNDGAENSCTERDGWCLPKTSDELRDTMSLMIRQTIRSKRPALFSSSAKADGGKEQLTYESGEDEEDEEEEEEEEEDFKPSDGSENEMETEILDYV
Chain of UniProt P15260 (P15260 whole entry, looked up): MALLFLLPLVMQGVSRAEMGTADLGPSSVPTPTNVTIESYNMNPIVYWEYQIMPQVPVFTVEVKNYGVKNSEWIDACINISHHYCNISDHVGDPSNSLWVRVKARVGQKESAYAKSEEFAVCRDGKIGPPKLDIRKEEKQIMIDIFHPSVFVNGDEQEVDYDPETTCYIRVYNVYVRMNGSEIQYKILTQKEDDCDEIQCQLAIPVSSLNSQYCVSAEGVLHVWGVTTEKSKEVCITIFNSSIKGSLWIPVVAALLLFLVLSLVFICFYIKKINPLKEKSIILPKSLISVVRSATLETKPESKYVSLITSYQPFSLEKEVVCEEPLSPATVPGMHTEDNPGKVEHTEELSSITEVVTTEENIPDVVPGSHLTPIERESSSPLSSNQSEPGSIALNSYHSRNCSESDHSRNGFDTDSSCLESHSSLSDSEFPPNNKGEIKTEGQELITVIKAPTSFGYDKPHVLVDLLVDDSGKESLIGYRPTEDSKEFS
Chain of UniProt P37268 (P37268 whole entry, looked up): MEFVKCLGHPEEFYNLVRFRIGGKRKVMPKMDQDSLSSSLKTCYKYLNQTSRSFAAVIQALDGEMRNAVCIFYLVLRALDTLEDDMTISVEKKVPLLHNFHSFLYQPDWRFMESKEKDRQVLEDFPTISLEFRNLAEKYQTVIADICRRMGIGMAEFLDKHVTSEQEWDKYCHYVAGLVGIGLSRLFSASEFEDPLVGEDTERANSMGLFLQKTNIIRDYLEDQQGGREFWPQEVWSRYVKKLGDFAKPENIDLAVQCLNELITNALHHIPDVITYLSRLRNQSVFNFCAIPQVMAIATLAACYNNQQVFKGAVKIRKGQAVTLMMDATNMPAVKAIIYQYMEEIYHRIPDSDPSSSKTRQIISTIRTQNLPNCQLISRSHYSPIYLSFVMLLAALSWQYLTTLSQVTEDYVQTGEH
Chain of UniProt P78417 (P78417 whole entry, looked up): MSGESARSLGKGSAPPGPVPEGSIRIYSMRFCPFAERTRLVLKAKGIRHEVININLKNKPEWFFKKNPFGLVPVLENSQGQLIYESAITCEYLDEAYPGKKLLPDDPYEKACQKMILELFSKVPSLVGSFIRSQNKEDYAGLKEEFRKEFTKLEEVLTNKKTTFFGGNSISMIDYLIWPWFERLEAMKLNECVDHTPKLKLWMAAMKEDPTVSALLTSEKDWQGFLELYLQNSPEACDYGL
Chain of UniProt P49448 (P49448 whole entry, looked up): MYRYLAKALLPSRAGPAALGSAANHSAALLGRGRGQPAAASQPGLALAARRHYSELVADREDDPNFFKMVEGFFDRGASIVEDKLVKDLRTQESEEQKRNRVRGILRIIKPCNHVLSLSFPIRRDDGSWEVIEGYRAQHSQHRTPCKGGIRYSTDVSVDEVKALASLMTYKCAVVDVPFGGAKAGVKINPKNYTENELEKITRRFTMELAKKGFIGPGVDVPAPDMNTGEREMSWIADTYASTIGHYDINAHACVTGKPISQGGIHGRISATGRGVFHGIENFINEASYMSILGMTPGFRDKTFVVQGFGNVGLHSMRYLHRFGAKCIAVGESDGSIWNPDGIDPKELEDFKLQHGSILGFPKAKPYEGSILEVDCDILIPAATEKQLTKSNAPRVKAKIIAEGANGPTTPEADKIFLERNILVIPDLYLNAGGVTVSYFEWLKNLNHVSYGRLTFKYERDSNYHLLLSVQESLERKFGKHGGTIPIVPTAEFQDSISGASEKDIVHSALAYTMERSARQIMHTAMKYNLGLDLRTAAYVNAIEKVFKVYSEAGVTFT
Chain of UniProt Q14527 (Q14527 whole entry, looked up): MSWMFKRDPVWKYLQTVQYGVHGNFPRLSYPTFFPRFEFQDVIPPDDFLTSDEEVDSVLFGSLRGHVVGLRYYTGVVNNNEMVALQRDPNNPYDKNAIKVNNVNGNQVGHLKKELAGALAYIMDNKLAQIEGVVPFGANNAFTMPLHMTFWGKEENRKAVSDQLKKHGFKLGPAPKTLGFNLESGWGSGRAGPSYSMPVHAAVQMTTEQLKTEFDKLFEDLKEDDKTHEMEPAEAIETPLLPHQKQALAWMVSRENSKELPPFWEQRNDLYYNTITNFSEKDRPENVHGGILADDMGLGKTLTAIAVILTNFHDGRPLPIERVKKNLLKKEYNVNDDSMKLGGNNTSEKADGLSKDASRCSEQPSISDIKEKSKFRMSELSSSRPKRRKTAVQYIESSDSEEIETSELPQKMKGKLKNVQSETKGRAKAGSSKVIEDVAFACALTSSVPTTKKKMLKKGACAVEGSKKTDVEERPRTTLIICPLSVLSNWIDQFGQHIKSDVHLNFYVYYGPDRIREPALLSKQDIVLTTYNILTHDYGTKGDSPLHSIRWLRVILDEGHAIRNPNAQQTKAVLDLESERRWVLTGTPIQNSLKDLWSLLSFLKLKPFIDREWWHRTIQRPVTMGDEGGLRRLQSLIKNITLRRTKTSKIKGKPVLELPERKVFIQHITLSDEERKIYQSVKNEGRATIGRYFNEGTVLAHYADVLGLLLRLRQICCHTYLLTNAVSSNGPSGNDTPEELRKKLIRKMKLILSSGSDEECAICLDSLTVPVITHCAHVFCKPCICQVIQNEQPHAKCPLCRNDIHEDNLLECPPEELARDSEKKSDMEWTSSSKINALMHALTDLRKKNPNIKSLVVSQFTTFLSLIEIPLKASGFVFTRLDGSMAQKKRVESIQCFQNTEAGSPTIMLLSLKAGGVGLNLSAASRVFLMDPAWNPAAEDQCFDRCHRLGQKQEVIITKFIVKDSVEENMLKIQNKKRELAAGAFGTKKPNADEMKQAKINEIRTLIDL
Chain of UniProt O00458 (O00458 whole entry, looked up): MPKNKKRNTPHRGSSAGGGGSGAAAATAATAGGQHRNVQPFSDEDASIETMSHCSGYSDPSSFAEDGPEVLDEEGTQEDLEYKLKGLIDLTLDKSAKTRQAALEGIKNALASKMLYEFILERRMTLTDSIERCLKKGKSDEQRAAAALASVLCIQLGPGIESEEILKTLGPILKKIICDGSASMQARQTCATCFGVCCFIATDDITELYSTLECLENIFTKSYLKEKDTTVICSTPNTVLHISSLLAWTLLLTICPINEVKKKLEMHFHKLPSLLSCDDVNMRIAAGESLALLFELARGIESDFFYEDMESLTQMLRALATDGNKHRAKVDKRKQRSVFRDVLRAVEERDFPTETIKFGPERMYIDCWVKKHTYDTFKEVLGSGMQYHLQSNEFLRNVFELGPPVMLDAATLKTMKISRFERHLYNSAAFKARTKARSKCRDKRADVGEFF
Chain of UniProt P09105 (P09105 whole entry, looked up): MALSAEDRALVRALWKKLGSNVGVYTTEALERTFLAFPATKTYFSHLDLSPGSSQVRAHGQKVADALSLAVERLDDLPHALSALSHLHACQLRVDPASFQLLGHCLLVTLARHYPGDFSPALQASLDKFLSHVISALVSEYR
Chain of UniProt P23434 (P23434 whole entry, looked up): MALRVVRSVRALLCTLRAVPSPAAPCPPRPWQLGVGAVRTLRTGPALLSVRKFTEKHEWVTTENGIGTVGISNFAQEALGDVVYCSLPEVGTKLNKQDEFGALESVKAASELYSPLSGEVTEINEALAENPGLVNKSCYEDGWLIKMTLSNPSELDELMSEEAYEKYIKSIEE
Chain of UniProt Q86VS8 (Q86VS8 whole entry, looked up): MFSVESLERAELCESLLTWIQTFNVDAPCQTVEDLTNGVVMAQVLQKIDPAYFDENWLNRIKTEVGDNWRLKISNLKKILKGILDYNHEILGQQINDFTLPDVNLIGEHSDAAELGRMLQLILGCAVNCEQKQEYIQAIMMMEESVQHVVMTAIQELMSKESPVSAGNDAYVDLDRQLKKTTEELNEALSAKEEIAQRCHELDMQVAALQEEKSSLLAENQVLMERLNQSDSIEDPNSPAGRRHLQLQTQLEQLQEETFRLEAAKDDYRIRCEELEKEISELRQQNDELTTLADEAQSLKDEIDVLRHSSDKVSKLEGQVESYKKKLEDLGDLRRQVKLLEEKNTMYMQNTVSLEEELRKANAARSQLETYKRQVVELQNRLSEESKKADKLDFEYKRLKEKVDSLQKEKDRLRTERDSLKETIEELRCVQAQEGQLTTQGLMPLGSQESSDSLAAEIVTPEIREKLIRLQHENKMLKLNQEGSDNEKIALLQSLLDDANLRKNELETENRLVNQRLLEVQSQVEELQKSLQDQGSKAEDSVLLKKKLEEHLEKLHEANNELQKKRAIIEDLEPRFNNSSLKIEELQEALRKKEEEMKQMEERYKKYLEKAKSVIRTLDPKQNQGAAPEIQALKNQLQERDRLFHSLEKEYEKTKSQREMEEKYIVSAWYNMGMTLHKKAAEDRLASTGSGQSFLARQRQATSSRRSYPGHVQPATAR
Chain of UniProt Q9BUP3 (Q9BUP3 whole entry, looked up): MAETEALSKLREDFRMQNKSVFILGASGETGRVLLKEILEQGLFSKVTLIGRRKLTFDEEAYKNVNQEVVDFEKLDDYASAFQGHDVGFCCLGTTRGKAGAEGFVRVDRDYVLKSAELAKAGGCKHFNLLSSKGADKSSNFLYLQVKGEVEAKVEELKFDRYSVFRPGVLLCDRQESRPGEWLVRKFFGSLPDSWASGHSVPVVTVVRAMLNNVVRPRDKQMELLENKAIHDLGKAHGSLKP

Compound in this experiment: COC(=O)[C@H](CCSC)NC(=O)C1=C(C=C(C=C1)NC[C@H](CS)N)C2=CC=CC=C2
The experiment in a line: log2 fold change, soluble protein after heating vs DMSO (PISA); higher = thermal stabilisation; K562 cells, 10 uM, 30 min; active = over 0.2 and 3.5 SD of the protein, either way, in both replicates (recomputed). Put shortly:
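K562 cells (2×10^6 cells/mL) were treated with 10 μM compound for 30 min, and aliquots were heated for 3 min over 48°C-58°C. Pooled aliquots were extracted in PBS with 0.5% NP-40 at 4°C, and the supernatant after 21,000xg for 90 min was measured by TMTpro 16plex LC-MS/MS with channel sums equalised. Reported thermal stability, relative to control samples and from duplicates, is a log2 fold change.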
Consider FIBP (UniProt O43427), for which the log2 fold change is 0.004. Turning to HIP1 (UniProt O00291), the log2 fold change was -0.001. Under IFT74 (UniProt Q96LB3) stands 0.075; under HECTD1 (UniProt Q9ULT8), -0.018; under FMC1 (UniProt Q96HJ9), 0.051. Under GUK1 isoform 2 (UniProt Q16774) stands 0; under FUBP3 (UniProt Q96I24), -0.032.

For the target FKBP7 (UniProt Q9Y680), the log2 fold change is 0.036. Regarding GCLM (UniProt P48507), the log2 fold change is -0.042.

As for FBXO6 (UniProt Q9NRD1), the log2 fold change was -0.099. In the case of HTATIP2 isoform 3 (UniProt Q9BUP3), the log2 fold change is -0.016. Then FDFT1 (UniProt P37268), with -0.028. Under HP1BP3 (UniProt Q5SSJ5) stands -0.098; under GCSH (UniProt P23434), -0.008. On to IFRD1 (UniProt O00458), for which the log2 fold change was 0.006. Then GATD1 (UniProt Q8NB37), with 0.011. Under HOOK3 (UniProt Q86VS8) stands -0.007; under H3-3A (UniProt P84243), 0.102; under GSTP1 (UniProt P09211), 0.027. Then HNRNPUL1 (UniProt Q9BUJ2), with -0.011; and HSPA8 (UniProt E9PK54), with 0.048; and HMGCR isoform 3 (UniProt P04035), with 0.146. Turning to GSK3B isoform 2 (UniProt P49841), the log2 fold change was 0.03. Under HLTF (UniProt Q14527) stands -0.027.

Take GTF3C5 isoform 3 (UniProt Q9Y5Q8): the log2 fold change is -0.021. Under HNRNPK isoform 2 (UniProt P61978) stands 0.003.

With IFNGR1 (UniProt P15260), the log2 fold change is 0.088. Then ICAM1 (UniProt P05362), with 0.043. Under GTF2A2 (UniProt P52657) stands 0.018; under GLUD2 (UniProt P49448), -0.042; under GLIPR2 (UniProt Q9H4G4), -0.013. Then HBQ1 (UniProt P09105), with 0.028. For GSTO1 (UniProt P78417), the log2 fold change was 0. Then GNS (UniProt P15586), with -0.009.

Values taken from the supplement of paper PMC10849652.
